Source: PubChem BioAssay (NCATS)
Results filed as inconclusive are left out. A call without a number means that no potency is given here. Values without a mark were called inactive. Activity calls are given as the source filed them. The call rests on the fitted dose curve; in most records, active means well fitted inhibition curve with a large enough effect; inconclusive means small, poorly fitted or top-dose-only effect; inactive means no such curve, though single readings can be large or run the other way.
Potency means the concentration at half of the fitted maximal effect.

Assay: Counterscreen qHTS for small molecule stabilizers of the endoplasmic reticulum resident proteome: GLuc-NoTag assay (AID 1508627)
Conditions: Gaussia luciferase NoTag secretion counterscreen, luminescence, thapsigargin 100 nM for final 4 h; series mostly up to 76.4 µM
Summary of the method: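 Secreted GLuc lacking the SERCaMP modification is measured in SH-SY5Y cells exposed to compound for 19 h and then to thapsigargin (100 nM, 4 h) to deplete ER calcium; hits retested at 11 concentrations, up to 76.6 uM.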
For `CC(C)[C@@]1(NC(=O)[C@@H]2C[C@H]3c4cccc5[nH]cc(c45)C[C@@H]3N(C)C2)O[C@@]2(O)[C@H]3CCCN3C(=O)[C@H](Cc3ccccc3)N2C1=O`, the Potency was “inactive”. For `CCC(Sc1ccccc1)C(=O)OC1CC2CCC(C1)N2C` (stereo not given), the Potency was “inactive”. With `Cn1c2c(c3ccccc31)CCNCC2` the Potency was “inactive”. For `OC12C3C4CC5C6C4C1C6C(C53)N2CCc1cccc(F)c1` (stereo not given), the Potency was “inactive”. With `Cl.Cl.Cl.Cl.Cl.Cl.N.N.N.N.NNNNN.NNNNN.O.O.[Ru].[Ru].[Ru]` the Potency was 12.6 µM (active). With `CC(C)(O)C1O[C@H]2CC[C@@]3(C)[C@@](O)(CC[C@H]4Cc5c([nH]c6ccccc56)[C@@]43C)C2=CC1=O` (stereo not given in full) the Potency was “inactive”. In the case of `C[C@@H](C(=O)OC1C[C@H]2CC[C@@H](C1)N2C)c1ccc(Br)cc1` (stereo not given in full), the Potency is reported as “inactive”. In the case of `CN1C(=O)COc2c(C(=O)N[C@@H]3CN4CCC3CC4)cc(Cl)cc21`, the Potency is reported as “inactive”. In the case of `c1ccc2sc(C3(N4CCCC4)CCCCC3)cc2c1`, the Potency is reported as “inactive”. For `NC(N)=NCCCCCCCCCCN=C(N)N`, the Potency was “inactive”. In the case of `C[C@H]1C[C@H](C)C(=O)[C@@H]([C@H](O)CC2CC(=O)NC(=O)C2)C1`, the Potency is reported as 1.58 µM (active). With `CC(C)=CCCN1CCC(NC(=O)C(O)(c2ccccc2)C2CCCC2)CC1` (stereo not given) the Potency was “inactive”. For `CN1C2CCC1CC(OC(c1ccc(F)cc1)c1ccc(F)cc1)C2` (stereo not given), the Potency was 22.4 µM (active). In the case of `CC(=O)C1=C(O)[C@@H]2[C@@H]3c4c[nH]c5cccc(c45)C[C@@H]3C(C)(C)N2C1=O`, the Potency is reported as “inactive”. With `CN1CC[C@@H]2CN3CCc4cccc(c43)[C@@H]2C1` the Potency was “inactive”. For `COc1ccc2[nH]cc(C3=CCNCC3)c2c1`, the Potency was 6.31 µM (active). With `Oc1ccc2c3c1O[C@H]1c4[nH]c5ccccc5c4C[C@]4(O)[C@H](C2)N(CC2CC2)CC[C@@]314` the Potency was “inactive”. Compound `CC(C)C[C@H](NC(=O)[C@H](Cc1ccccc1)NC(=O)CNC(=O)[C@H](C)NC(=O)[C@@H](N)Cc1ccc(O)cc1)C(=O)O` has an activity change, negative = inhibition of 12% [at 9.46 µM]. With `CN1CC[C@@]2(c3cccc(O)c3)Cc3nc4ccccc4cc3C[C@H]2C1` the Potency was “inactive”. For `CCN(CC)CCO[C@H]1CC[C@@]2(C)C(=CC[C@@H]3[C@H]2CC[C@]2(C)C(=O)CC[C@H]32)C1`, the Potency was 25.1 µM (active).
